Assay results taken from PMC4336329 (PLoS ONE, 2015).
Among all 310,000 compounds or so, about 14,000 (4.5%) showed an effect of 50% or more. The effect is printed as a negative number. The list comes from a sample in which strong results are over-represented; it also holds similar structures and randomly drawn compounds.

target: human ether-à-go-go-related gene (hERG) potassium channel (human, UniProt Q12809); assay: primary screen, population patch clamp on CHO cells stably expressing hERG; higher = less effect of the substance
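Also: peak tail current of the secondary pulse compared with the same well before compound.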

human ether-à-go-go-related gene (hERG) potassium channel, sequence (Q12809 whole entry, looked up): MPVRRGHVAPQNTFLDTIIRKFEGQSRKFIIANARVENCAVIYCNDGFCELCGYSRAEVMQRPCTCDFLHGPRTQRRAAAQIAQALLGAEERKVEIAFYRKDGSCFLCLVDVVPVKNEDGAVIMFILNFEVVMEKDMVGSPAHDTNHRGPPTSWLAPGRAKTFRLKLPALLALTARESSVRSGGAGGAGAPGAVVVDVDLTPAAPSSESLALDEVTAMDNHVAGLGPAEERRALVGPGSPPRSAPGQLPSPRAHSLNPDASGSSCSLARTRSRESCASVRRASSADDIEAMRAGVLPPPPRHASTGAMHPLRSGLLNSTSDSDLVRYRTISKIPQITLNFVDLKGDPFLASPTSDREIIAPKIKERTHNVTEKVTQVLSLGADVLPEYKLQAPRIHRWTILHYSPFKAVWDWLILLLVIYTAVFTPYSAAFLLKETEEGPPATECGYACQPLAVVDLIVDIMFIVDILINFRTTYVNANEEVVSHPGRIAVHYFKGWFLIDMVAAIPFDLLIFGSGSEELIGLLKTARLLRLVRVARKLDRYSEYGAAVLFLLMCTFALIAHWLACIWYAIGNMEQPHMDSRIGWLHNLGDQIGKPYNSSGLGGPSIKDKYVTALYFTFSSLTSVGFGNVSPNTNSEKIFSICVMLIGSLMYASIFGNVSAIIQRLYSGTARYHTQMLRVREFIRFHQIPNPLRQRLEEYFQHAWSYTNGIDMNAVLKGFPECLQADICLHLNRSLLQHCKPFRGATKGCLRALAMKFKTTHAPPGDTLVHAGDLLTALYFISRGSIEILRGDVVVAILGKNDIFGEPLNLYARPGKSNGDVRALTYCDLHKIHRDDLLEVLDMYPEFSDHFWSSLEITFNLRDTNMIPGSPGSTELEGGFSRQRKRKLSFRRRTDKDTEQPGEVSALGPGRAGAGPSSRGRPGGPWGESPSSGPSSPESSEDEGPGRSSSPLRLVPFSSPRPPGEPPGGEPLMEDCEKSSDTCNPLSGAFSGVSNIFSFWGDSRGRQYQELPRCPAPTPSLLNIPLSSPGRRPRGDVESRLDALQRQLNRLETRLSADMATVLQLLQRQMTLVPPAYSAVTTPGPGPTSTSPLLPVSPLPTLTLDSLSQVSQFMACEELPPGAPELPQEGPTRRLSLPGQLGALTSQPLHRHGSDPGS

SMILES | hERG current change (%, negative = inhibition) at 10uM [%]
COc1ccccc1N1CCN(CCNC(=O)Nc2cccc(C)c2C)CC1 | -68.8
CC(C)(C)c1cc(CN2CCCC(O)C2)c(O)c(C(C)(C)C)c1 (stereo not shown) | -13.9
CC(C)c1ccc(OCCCCN2CCCCC2)cc1.O=C(O)C(=O)O | -58.8
COc1cc(Cn2c(=O)c3c(OC)c(C)cnc3n(C)c2=O)cc(OC)c1 | 14.1
O=C(c1ccccc1)c1ccc2c(c1)OCCCO2 | -5.56
CC(C)=CCN1CCN(Cc2cn[nH]c2C2CCCCC2)CC1CCO (stereo not shown) | 0.0652
CCOC(=O)c1nc(C)n(-c2cc(OC)c(Cl)cc2Cl)n1 | 5.95
COc1ccc(NC(=S)N(CCCN2CCOCC2)C(C)c2cc3ccccc3o2)cc1 (stereo not shown) | -78.4
COc1ccc2oc(=O)c(-c3csc(Nc4cccc(O)c4)n3)cc2c1 | 25.8
Cc1c(C(=O)NC(C)c2ccc(-n3ccnc3)cc2)cccc1[N+](=O)[O-] (stereo not shown) | -74.1
COC(=O)C1CCN(C(=O)COc2ccc(N(C)S(=O)(=O)c3ccc(C)cc3)cc2)CC1 | -33.8
CC(=O)Nc1nnc(COc2ccc(Cl)cc2)s1 | 30.7
CCn1c(=NC(=O)CS(=O)(=O)c2ccc(C)cc2)sc2cccc(OC)c21 | -0.869
Cc1sc(N)c(C(=O)c2ccccc2)c1C | 9.41
O=C(NCCOc1ccccc1)c1cc(C(=O)NCCOc2ccccc2)cc([N+](=O)[O-])c1 | -15.2
CCOC(=O)c1cnc(SCC(=O)NCc2ccco2)nc1N | -14.5
COc1ccc(/C=C/CN2CCN(CC(C)C)C(CCO)C2)cc1 (stereo not shown) | -52.2
COc1ccc(C(=O)C2CCCN(Cc3ccc4nonc4c3)C2)cc1OC (stereo not shown) | -67.4
O=C(CCc1ccncc1)N1CCCC(Nc2ccc(F)c(F)c2)C1 (stereo not shown) | -56
Cc1cccc2c1cnn2C(=O)CCC(=O)N1CCC(C)CC1 | -14.1
CCCN1CCN(CCCNC(=O)Cn2nc(-c3ccc(Cl)cc3)ccc2=O)CC1 | -50.8
COc1ccccc1C(CNC(=O)c1cc(S(=O)(=O)N2CCOCC2)ccc1C)N1CCCC1 (stereo not shown) | 2.53
CCCNC(=O)C1(CC2CC(c3ccccc3)=NO2)CCN(C(=O)C2(C)CC2)CC1 (stereo not shown) | -17
CCOCCCNC(=O)COc1ccc(OC)cc1 | 13.2
CN(C(=O)CSc1nnc(C2CC2)n1C1CC1)C1(C#N)CCCCC1 | -5.85
CSCCC1NC(=S)N(Cc2ccccc2)C1=O (stereo not shown) | 16.3
COC(=O)COc1cccc2c(=O)n(CC(=O)NCc3ccc(F)cc3)ccc12 | 1.82
O=C(c1ccc2ccccc2c1)N1CCN(c2ccccn2)CC1 | -20

SMILES | hERG current change (%, negative = inhibition) at 10uM [%]
N#CCCN1CCN(S(=O)(=O)c2ccc(S(=O)(=O)NC3CC3)cc2)CC1 | -1.76
CCOC(=O)NC(c1ccc(C(C)C)cc1)C(Cl)(Cl)Cl (stereo not shown) | 1.44
Cc1cccc(CS(=O)(=O)Cc2ccc(C(=O)NCCCN3CCOCC3)o2)c1 | -12.6
Cc1ccc2c(c1)C1CN(C)CCC1N2S(=O)(=O)c1cccc(C(F)(F)F)c1 (stereo not shown) | -40.1
O=C(NCC(=O)N1CCN(S(=O)(=O)/C=C/c2ccccc2)CC1)c1ccc(Cl)cc1 | -23.1
CCNC(=O)NC(=O)COC(=O)CCCSc1nc2ccccc2s1 | -8.6
C=CCNc1nc(NCC)nc(N2CCOCC2)n1 | -0.791
CCN1C(=O)c2ccccc2S(=O)(=O)c2ccc(C(=O)NCCCN(CC(C)C)CC(C)C)cc21 | -12.7
Cc1ccc(-n2c(O)c(C=NCc3ccccn3)c3ccccc3c2=O)cc1 | -3.79
COc1cccc(CN2CCCC(C(=O)c3ccc4c(c3)OCO4)C2)c1O (stereo not shown) | -65.5
CC1(C(=O)N2CCC(CC3CC(c4cccc(Br)c4)=NO3)(C(=O)NCC3CCCCC3)CC2)CC1 (stereo not shown) | -20.1
CSC(=NC#N)N1CCN(c2ccc([N+](=O)[O-])cc2)CC1 | -77
Cc1ccc(S(=O)(=O)CCC(=O)c2ccc(F)cc2)cc1 | 8.7
CSc1ccc(CN2CCN(C(C)C)C(CCO)C2)cc1 (stereo not shown) | -24
CCn1c(SCC(=O)NCC2CCCO2)nnc1-c1ccccc1OC (stereo not shown) | 10.9
CCOC(=O)c1cc(NC(=O)N(CC)CC)c(C)nc1C | 5.59
CCOC(=O)N1CCC(n2c(SCC(=O)N3CCC(C)CC3)nc3ccccc3c2=O)CC1 | -47.9
CCc1ccccc1NC(=O)COc1ccc2oc(-c3ccc(OC)cc3)cc(=O)c2c1 | 5.29
CC(=O)NC(CC(=O)O)c1ccc([N+](=O)[O-])cc1 (stereo not shown) | 10.6
CC(C)Cn1c(-c2ccco2)csc1=Nc1cccnc1 | 8.45
O=C(NCc1ccco1)c1ccc(COc2ccc(Cl)cc2)cc1 | 0.911
CCCCCCn1c(O)c(C=NC2CCN(Cc3ccccc3)CC2)c(=O)[nH]c1=O | -65.7
COc1cc(NC(=O)c2ccc3c(SCC(=O)O)c4c(nc3c2)CCCC4)cc(OC)c1OC | 12.3
Cc1ccc2nsnc2c1S(=O)(=O)N1CCN(CCc2ccccc2)CC1 | -42.6
Cc1ccc(N2C(=O)CC(=O)NC2=O)c(C)c1 | 17.2
CS(=O)(=O)N1CCc2cc(S(=O)(=O)N3CCCCC3)ccc21 | -14.8
CCOc1nc(NCCN2CCOCC2)nc(NC(C)C)n1 | -9.84
